Source: paper PMC5540273 (PLoS ONE, 2017)

Legend:
Conditions in all cases: concentration: 1 μM, replicates: in singlicate; n = 1
TIE1 = tested on: TIE1
TIE2 = tested on: T1, TIE2
T1 construct: gene TEK

TLK1 = tested on: TLK1
TLK2 = tested on: TLK2
TNIK = tested on: TNIK
TNK1 = tested on: TNK1
TNK2 = tested on: TNK2
TNNI3K = tested on: TNNI3K
TRKA = tested on: T2, TRKA
T2 construct: gene NTRK1

TRKB = tested on: TRKB
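Also: KINOMEscan kinase panel screen.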

Structure (SMILES) | %Inh (TIE1) | %Inh (TIE2) | %Inh (TLK1) | %Inh (TLK2) | %Inh (TNIK) | %Inh (TNK1) | %Inh (TNK2) | %Inh (TNNI3K) | %Inh (TRKA) | %Inh (TRKB)
Clc1ccc(-c2cc(-c3c[nH]nc3-c3ccccn3)ccn2)cc1 [GW681251] | 33% | 0% | 0% | 0% | 80% | 0% | 0% | 17% | 0% | 0%
NC(=O)c1sc(-n2cnc3ccccc32)cc1OCc1ccccc1F [GSK1024306] | 2% | 0% | 0% | 0% | 56% | 0% | 9% | 18% | 51% | 0%
Nc1n[nH]c2nnc(-c3ccccc3)cc12 [SB-517389] | 0% | 0% | 15% | 0% | 0% | 0% | 20% | 13% | 0% | 0%
COc1ccc(Nc2nccc(N3CCC(NC(=O)Nc4ccc5c(c4)OCO5)C3)n2)cc1 (centres unmarked) [GSK1379745] | 19% | 0% | 18% | 0% | 1% | 0% | 14% | 11% | 64% | 41%
CSc1ccc(NC2=C(c3ccccc3Cl)C(=O)NC2=O)cc1 [SB-342411] | 40% | 0% | 35% | 6% | 0% | 0% | 0% | 29% | 20% | 0%
Cc1cc(N2CCC(NS(=O)(=O)c3ccc(F)cc3)CC2)nc(Nc2cccc(C#N)c2)n1.O=C(O)C(F)(F)F [GSK1653537] | 3% | 0% | 5% | 0% | 0% | 0% | 11% | 0% | 0% | 0%
O=C(Nc1ccccc1)Nc1ccc(Oc2ccc3nccn3n2)cc1 | 13% | 46% | 0% | 0% | 0% | 43% | 10% | 82% | 0% | 0%
Cl.c1ccc(Cn2ccc3cc(Nc4ncnc5ccccc45)ccc32)cc1 [GW275568] | 0% | 0% | 19% | 0% | 0% | 0% | 12% | 18% | 5% | 0%
Cc1ccc(NC(=O)c2cccc(C#N)c2)cc1-c1ccc(C(=O)Nc2ccncc2)cc1 [GSK1398463] | 11% | 21% | 0% | 0% | 13% | 16% | 21% | 29% | 0% | 0%
Cn1ccc2ncnc(Nc3ccc(Oc4cccc(Cl)c4)c(Cl)c3)c21 | 0% | 26% | 22% | 9% | 17% | 0% | 0% | 11% | 0% | 0%
N#Cc1ccc(Oc2ccc(Nc3ncnc4cc[nH]c34)cc2Cl)cc1 | 0% | 20% | 22% | 0% | 9% | 0% | 2% | 26% | 17% | 0%
COc1cc2ncnc(Nc3ccc(OCc4ccccc4Br)c(Cl)c3)c2cc1OC.Cl [GI261590] | 0% | 3% | 0% | 0% | 0% | 0% | 24% | 5% | 0% | 19%
COc1ccc(-c2oc3ncnc(N)c3c2-c2ccc(OC)cc2)cc1 [SB-589132] | 1% | 9% | 0% | 0% | 0% | 45% | 44% | 50% | 52% | 74%
CS(=O)(=O)CCNCc1nc(-c2ccc3ncnc(Nc4ccc(OCc5cccc(F)c5)c(Cl)c4)c3c2)cs1.Cl [GW583340] | 0% | 0% | 22% | 0% | 0% | 0% | 6% | 0% | 0% | 0%
O=C(Nc1ccccc1F)NC1CCN(c2ccnc(Nc3ccc(F)cc3)n2)C1 (centres unmarked) [GSK1379722] | 0% | 0% | 0% | 0% | 0% | 0% | 27% | 0% | 0% | 32%
CN1c2ccc(-c3ccc(C(=O)NCCO)cc3)cc2-c2[nH]ncc2S1(=O)=O | 0% | 3% | 22% | 30% | 43% | 52% | 10% | 3% | 0% | 0%
CCc1nc(-c2cccc(C)c2)c(-c2ccnc(NC(=O)c3ccccc3)c2)s1 | 0% | 0% | 13% | 0% | 62% | 27% | 9% | 0% | 17% | 0%
O=C(CCO)NCCn1ccc2ncnc(Nc3ccc(Oc4cccc(C(F)(F)F)c4)c(Cl)c3)c21 | 0% | 0% | 0% | 0% | 0% | 0% | 0% | 0% | 0% | 0%
CSc1nn2c(=O)cc(N3CCOCC3)nc2n1Cc1cccc(Cl)c1Cl [GSK2347225] | 14% | 2% | 4% | 0% | 3% | 3% | 24% | 15% | 1% | 0%
Clc1cc(Nc2ncnc3cc[nH]c23)ccc1OCc1ccccn1 | 10% | 23% | 26% | 4% | 22% | 0% | 5% | 2% | 2% | 12%
